{"source": "paper PMC12136788", "binders": {"B1": {"name": "140276459_140277056_1559_CDS_ENSMUSG00000040945_ENSMUST00000038893|mouse|control|control (ssRNA)", "RNA": "GGGAGUUCUACAGUCCGACGAUCGUCUCGCGCUAUCACCAAGGAGUGUGAAUAGCCCAUGGCCACCUGUUCGGAGAAGAUGCCAUCCAGAGUCUUCACCUCCUGGGCCGCAGUAGAAGACUUGGGCUUGUGGUCCCCAUACCCCAACAGAGGAUUGAGCAUCA"}, "B2": {"name": "chr18:77696836:77696837:-_ENSMUSG00000025427_ENSMUST00000026494|mus_mus|FALSE|FALSE (ssRNA)", "RNA": "GGGAGUUCUACAGUCCGACGAUCUCCUCGGGAUAGAGGGAUGAGAGGGCUUAGGAAUGUAGGGAGGGGAGGGAAGACAGAGAGCAGACUUGAGGUGGGGAAAGAGGCCUGGGGGAGGGGGCACGAGUGACAAGUGAAAGGAUUCAACAGAGGAUUGAGCAUCA"}, "B3": {"name": "chr11:71671816:71671817:+_ENSG00000137522_ENST00000530137|hu_hu|FALSE|FALSE (ssRNA)", "RNA": "GGGAGUUCUACAGUCCGACGAUCGCGAUGAGGAUGAGGACCAUUUCAGCAUGCAUAGCUUCAUGGCCACGGUGCUUGGCAUGCAUGCGUGCGUGCUCGACCCUCAUCCAGCUCCCGUUCCCCAGCAGCACCACCUCCAACCUCCAACAGAGGAUUGAGCAUCA"}, "B4": {"name": "chr18:46858332:46858333:-_ENSG00000141627_ENST00000269445|hu_hu|FALSE|FALSE (ssRNA)", "RNA": "GGGAGUUCUACAGUCCGACGAUCCGACUGCUGAGGGAAAACAUGGGCCCCUGGAGGAGGUGGCUUUUCUUGUCUGAUAAAGUUAUAUAAUAAGGUCUUCACAAGUUUGCUGGUGUAUGGAAGACAUGGACCUCGCAUCAAAUACAACAGAGGAUUGAGCAUCA"}, "B5": {"name": "chr8:108054885:108054886:-_ENSMUSG00000013160_ENSMUST00000013304|mus_mus|FALSE|FALSE (ssRNA)", "RNA": "GGGAGUUCUACAGUCCGACGAUCUGAACGCUGGUGCAGUGUGCCUGUGAUUAGCAGGAUCACGUUGUCAAUCAUGUAGCUAUAAGUUAUGAAGUCCAGGAAGCUGGCGAGCGGCUCAUAAGCAUGGUUUCUCAUGUGGCGGAACAACAGAGGAUUGAGCAUCA"}, "B6": {"name": "chr1:35656432:35656433:-_ENSG00000116560_ENST00000357214|perfect_dup|motif|central (ssRNA)", "RNA": "GGGAGUUCUACAGUCCGACGAUCAGAUCUUCCGCGAUCAUCCACAAUUACAACAGCCCUUUCAAUAGGACCAAACUGGCGGAAGGCCUCUUCCAAAAGUUCGUUGGAAACAUAAGGAGAGAGAUUUCGAACAGACAGGGCUGCCAACAGAGGAUUGAGCAUCA"}, "B7": {"name": "17381947_17386413_246_CDS_ENSMUSG00000041720_ENSMUST00000036161|mouse|control|control (ssRNA)", "RNA": "GGGAGUUCUACAGUCCGACGAUCGCAGAAGCUGAAGCUCUCUGCAACUGGGAGGUUACCUCUGCCUUUCCGAGCUGUGCUUUCUUCUACCCAAUACACUUUUGGAAGACCCCUGAGAAGUCGAAGAAGAUAAGGAACAACACACAACAGAGGAUUGAGCAUCA"}, "B8": {"name": "235582851_235590549_671_CDS_ENSG00000116957_ENST00000366601|human|control|control (ssRNA)", "RNA": "GGGAGUUCUACAGUCCGACGAUCAUUAAGGACUUCCAGGUGUCUGAGCUGAUCAGCAAUGUGUAUCACUUCAUCCCAUGAUGACAACAGGUUUUUUGACAAAUCUACCUUUCUGAUAUUAGGACAUGCUUCAGCAACUCCUCCCAACAGAGGAUUGAGCAUCA"}, "B9": {"name": "chr16:94690093:94690094:+_ENSMUSG00000040785_ENSMUST00000117648|mus_hu|mus_mus_mus_hu_True|48_48 (ssRNA)", "RNA": "GGGAGUUCUACAGUCCGACGAUCGGGCUGGGAUGACGGACACACAGCCUCGAUUCCAGGGGGAAAAAGUCUUAGUCGAUACUAAUUUAAAAAGUAUAAUGAUUUUUGAAAAUCAGAUUACAUCUAUAAAAGAUGAAAAGCAAACAACAGAGGAUUGAGCAUCA"}, "B10": {"name": "chr16:94690093:94690094:+_ENSMUSG00000040785_ENSMUST00000117648|mus_hu|mus_mus_mus_hu_True|18_38 (ssRNA)", "RNA": "GGGAGUUCUACAGUCCGACGAUCGGGCUGGGAUGACGGACACACAGCCUCGAUUCCAGGGGGAAAAAGUCUUAGUCGAUACUAAUUAAAAAGUGUUUUUAUAAUUGGAAAAUCAGAUGUAGAUUAAAAAAGAUGAAAAGCAAACAACAGAGGAUUGAGCAUCA"}, "B11": {"name": "chr16:94690093:94690094:+_ENSMUSG00000040785_ENSMUST00000117648|mus_hu|mus_mus_mus_hu_True|68_78 (ssRNA)", "RNA": "GGGAGUUCUACAGUCCGACGAUCGGGCUGGGAUGACGGACACACAGCCUCGAUUCCGGUAAAAAAAAAAAAUAGCCGAUACUAAUUAAAAAGUGUUAAUGAUUUUUGAAAAUCAGAUUACAUCUAUAAAAGAUGAAAAGCAAACAACAGAGGAUUGAGCAUCA"}, "B12": {"name": "chr16:94690093:94690094:+_ENSMUSG00000040785_ENSMUST00000117648|mus_hu|mus_mus_mus_hu_True|1_68 (ssRNA)", "RNA": "GGGAGUUCUACAGUCCGACGAUCGGGCUGGGAUGACGGACACACAGCCUCGAUUCCAGGGGGAAAAAAAAAUAGCCGAUACUAAUUAAAAAGUGUUAAUGAUUUUUGAAAAUCAGAUUACAUCUAUAAAAGAUGAAAGCACUUCAACAGAGGAUUGAGCAUCA"}, "B13": {"name": "chr16:94690093:94690094:+_ENSMUSG00000040785_ENSMUST00000117648|mus_hu|mus_mus_mus_hu_True|18_78 (ssRNA)", "RNA": "GGGAGUUCUACAGUCCGACGAUCGGGCUGGGAUGACGGACACACAGCCUCGAUUCCGGUAAAAAAAAGUCUUAGUCGAUACUAAUUAAAAAGUGUUAAUGAUUUUUGAAAAUCAGAUGUAGAUUAAAAAAGAUGAAAAGCAAACAACAGAGGAUUGAGCAUCA"}, "B14": {"name": "chr16:94690093:94690094:+_ENSMUSG00000040785_ENSMUST00000117648|mus_hu|mus_mus_mus_hu_True|8_98 (ssRNA)", "RNA": "GGGAGUUCUACAGUCCGACGAUCGGGCUGGGAUGACAGCAGACAGCCCUCGAUUCCAGGGGGAAAAAGUCUUAGUCGAUACUAAUUAAAAAGUGUUAAUGAUUUUUGAAAAUCAGAUUACAUCUAUUUGAAUCAUAAAGCAAACAACAGAGGAUUGAGCAUCA"}, "B15": {"name": "chr5:74677807:74677808:-_ENSG00000113163_ENST00000380494|hu_mus|motif|central (ssRNA)", "RNA": "GGGAGUUCUACAGUCCGACGAUCACGGACACAUCGAUUGUUCAGAGGAGCACUAUCAUGAUCCACAGAAAAAUUACAAACGGUCCAAGUUUCAGGAUCAUUUUCAGUCAAGGCUGGGAUCUUUCGAAUAGCAGAAAGAUACAGCAACAGAGGAUUGAGCAUCA"}, "B16": {"name": "chr17:6086338:6086339:+_ENSMUSG00000034345_ENSMUST00000039487|mus_mus|motif|central (ssRNA)", "RNA": "GGGAGUUCUACAGUCCGACGAUCUGACUGAAAUAUAAAAUCCAGUAGUGCUCCAAUACAGCUAGAGUGUCCAUAAAAAUCGGUCUUCUACUUAAUUCUUAGUAUCAGGUGUGUAAGUAACAAUCCACUGGAAAGUUUACAUUACAACAGAGGAUUGAGCAUCA"}, "B17": {"name": "chr16:94690093:94690094:+_ENSMUSG00000040785_ENSMUST00000117648|mus_hu|mus_mus_mus_hu_True|18_98 (ssRNA)", "RNA": "GGGAGUUCUACAGUCCGACGAUCGGGCUGGGAUGACAGCAGACAGCCCUCGAUUCCAGGGGGAAAAAGUCUUAGUCGAUACUAAUUAAAAAGUGUUAAUGAUUUUUGAAAAUCAGAUGUAGAUUAAAAAAGAUGAAAAGCAAACAACAGAGGAUUGAGCAUCA"}}, "note": "The full ranking holds about 24,000 sequences; the median of “enrichment r” is about 0.99, and the highest 2% start at about 3.7. The list comes from a sample in which the highest values are over-represented; it also holds similar and randomly drawn sequences.", "data": [{"target": "T1, UNK ZnF1-3 (human, UniProt Q9C0B0 31-174)", "T1 sequence": "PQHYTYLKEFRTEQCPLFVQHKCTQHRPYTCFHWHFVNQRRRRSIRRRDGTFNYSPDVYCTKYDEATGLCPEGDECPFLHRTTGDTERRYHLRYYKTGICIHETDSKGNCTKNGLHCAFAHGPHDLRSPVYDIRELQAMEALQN", "experiment": "nsRBNS (natural sequence RNA bind-n-seq); RBNS binding buffer (assumed for nsRBNS): 25 mM Tris pH 7.5, 150 mM KCl, 3 mM MgCl2, 0.01% Triton X-100, 500 ug/ml BSA, 20 U/ml SUPERase-In, 4 C; UNK is unkempt and MSI1 is Musashi-1; names of the RNAs are library labels; protein concentration not given here; high values mean tight binding", "units": {"binding signal": "enrichment R"}, "values": [{"binder": "B1", "binding signal": 0.829}, {"binder": "B2", "binding signal": 2.5}, {"binder": "B3", "binding signal": 0.585}, {"binder": "B4", "binding signal": 2.32}, {"binder": "B5", "binding signal": 0.896}, {"binder": "B6", "binding signal": 1.13}, {"binder": "B7", "binding signal": 0.848}, {"binder": "B8", "binding signal": 0.938}, {"binder": "B9", "binding signal": 0.836}, {"binder": "B10", "binding signal": 3.69}, {"binder": "B11", "binding signal": 5.49}, {"binder": "B12", "binding signal": 1.12}, {"binder": "B13", "binding signal": 3.5}, {"binder": "B14", "binding signal": 0.999}, {"binder": "B15", "binding signal": 1.36}, {"binder": "B16", "binding signal": 0.812}, {"binder": "B17", "binding signal": 4.09}]}]}
